Assay results taken from the supplement of paper PMC3334620.
In all, about 33,000 sequences were measured (“E-score (-0.5 to 0.5)”: median about -0.016, highest 2% from about 0.31 on). Many of the other results were omitted from the sample, so the highest values are more common in it than they were.

The sequences below were run against Cst6 (UniProt P40535) (assay: PBM E-score (8-mer binding enrichment) (E-score (-0.5 to 0.5)); higher = stronger / more preferred TF binding). Settings: protein concentration: 200 nM; construct: GST-DNA-binding domain.
Sequence of UniProt P40535 (P40535 whole entry, the tested form may be a part): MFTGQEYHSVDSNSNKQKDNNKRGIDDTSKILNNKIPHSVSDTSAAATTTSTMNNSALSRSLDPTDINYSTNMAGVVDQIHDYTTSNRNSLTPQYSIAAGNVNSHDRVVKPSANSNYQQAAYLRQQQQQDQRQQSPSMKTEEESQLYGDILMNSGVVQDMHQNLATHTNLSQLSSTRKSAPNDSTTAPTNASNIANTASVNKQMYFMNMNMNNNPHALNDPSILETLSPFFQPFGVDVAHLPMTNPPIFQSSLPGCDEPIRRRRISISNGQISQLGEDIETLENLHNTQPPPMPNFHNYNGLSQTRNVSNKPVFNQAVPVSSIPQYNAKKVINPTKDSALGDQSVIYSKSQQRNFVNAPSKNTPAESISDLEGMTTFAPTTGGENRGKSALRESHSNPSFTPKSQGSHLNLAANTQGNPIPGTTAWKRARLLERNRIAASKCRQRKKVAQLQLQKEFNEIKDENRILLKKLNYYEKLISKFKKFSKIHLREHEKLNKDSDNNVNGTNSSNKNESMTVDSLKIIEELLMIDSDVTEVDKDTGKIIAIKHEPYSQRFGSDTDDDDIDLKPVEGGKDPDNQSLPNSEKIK
Procedure, shortened: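 Masliner-normalised scans of fluorescent anti-GST signal were the basis for scoring. That signal came from GST-tagged yeast transcription factors applied at about 100-200 nM to double-stranded universal all-10-mer Agilent arrays on fresh or once-stripped slides. Each ungapped eight-base word, pooled with its reverse complement, received an E-score from the Universal PBM Analysis Suite.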

Sequence | PBM E-score
ATGTCATA | 0.442
CATGACGC | 0.455
AAGGTTGG | 0.0155
ACGGCAAT | 0.329
CATTGACG | 0.358
CTACGTAG | 0.137
ATTGCGTA | 0.415
ATGCCGTC | 0.323
CTTATAAA | 0.138
TTCATCAA | 0.151
AACGTCCT | -0.0138
ACGCCCGT | -0.0034
CTGACATC | 0.307
GGGCCGTA | 0.116
ATACGTAG | 0.186
CAGTAGAG | -0.0984
ACGGCGCC | 0.364
GCGCAATA | -0.079
AATGATGA | 0.334
AAGCCATG | -0.124
CTGCATCC | -0.101
ATAAAAGG | 0.0584
ACCATGAT | 0.146
AACACAAA | 0.0222
TAACGTTA | 0.149
ACGTCGAT | 0.316

Sequence | PBM E-score
ATATGCAC | 0.0769
AACGTCTC | -0.0757
CTCATCTA | -0.113
AATGTAAT | 0.347
GTAAATAA | 0.176
ATCGCCTA | -0.115
GTGCGTCA | 0.432
CCGGCGTA | -0.134
CTGATGCC | 0.113
GCGCGCGA | 0.0433
AGGTCACT | -0.0496
GTAGTGAA | 0.0467
CAGTGACC | -0.0895
AATGTCAC | 0.308
CTGACCTC | 0.0456
CTCATGAC | 0.335
ATTCTGAC | 0.181
AGCAAGCA | -0.252
GCAGCCGA | -0.053
TATTTCAA | 0.318
AGCTCATA | 0.124
CTACGTAA | 0.451
ATCTGGAA | 0.184
AGAGCGGA | -0.0178
GGAGATTA | 0.13
GTCGTCGA | -0.00727

Sequence | PBM E-score
AAAAATAG | 0.118
AAGGCGCT | 0.118
AATCATGA | 0.338
AAGACGCC | -0.00396
GAGCCAGC | -0.299
CGTAAAGA | 0.167
GCCGTGAC | 0.341
ACGCCGTC | 0.389
CCGCTCCA | -0.152
AACGTCAC | 0.488
AACGTAGC | 0.0195
GGTCATAA | 0.213
GACGTCGA | 0.292
TCGACACA | 0.108
CACATCAG | -0.0727
ACGTCACT | 0.495
GAGTCAAC | -0.0954
ATGTCAGC | 0.225
ATAATTAG | 0.223
CCAGATAG | -0.0711
TAAGAACA | 0.312
CATCATCG | 0.333
GTAGATGA | 0.181
AGAACAAA | 0.34
GGGACGAA | -0.214
ACGGGACA | -0.177

Sequence | PBM E-score
AAAACGCG | 0.205
AGTCGCAG | -0.192
CAACGTCC | -0.263
TTCACCAA | 0.124
GTGCGGAA | -0.0138
AGCGTCAA | 0.269
ATGATGCG | 0.296
GTAATTAA | 0.188
ACATCCCC | -0.119
AGGTCTAC | -0.216
ATTGGCGC | 0.0493
GGAAATCA | 0.0954
CAAATTAA | 0.224
ACTCATCA | 0.00088
AAGGGAAT | 0.112
CCGCCGGA | -0.149
CAGATTGC | -0.0228
ATTAAATG | 0.315
CTGACCTA | -0.0164
CTATGGCC | -0.271
CTAAAAAA | 0.273
ATCCTATC | -0.0914
GGTCAATA | 0.0678
CATGCGGC | 0.33
TATGACGA | 0.424
ATGTCACC | 0.465

Sequence | PBM E-score
ACATGTCA | 0.275
ATAATAAC | 0.205
CCGTATGC | 0.0167
GCTCAATA | 0.0653
GTCTGGGA | -0.281
CGACGGCG | 0.257
CACGTAAA | 0.181
GTAATGAC | 0.377
AACAGAAA | 0.213
GAGACCCC | -0.279
AGGGCCTA | -0.327
AATTCGCT | 0.238
ACAGGGGA | -0.218
GCGACGCA | 0.0151
AATTCGTA | 0.252
CCGTGACC | -0.145
ATACGTCC | 0.061
ATTTTTAC | 0.201
AGTCAAAT | 0.0827
TCTGGCCA | -0.0762
ATAGCTAT | -0.0877
TATGTCAA | 0.378
ATGATATG | 0.269
ACATCAGG | 0.163
ATCTCATG | -0.00941
ACGCAATA | 0.349

Sequence | PBM E-score
CTCATTGC | 0.105
AGGACGTA | -0.126
CGGAAGCA | 0.151
AGGCGCGA | 0.205
GTACGCAA | 0.0898
TCTAACCA | 0.057
AGTCCCCC | -0.43
CTAAATTA | 0.262
ATACATAC | 0.0814
AGCCGACC | -0.292
AAATGACT | 0.0956
ACTTTTCA | 0.133
TTAATAAA | 0.307
ACCGAGGG | -0.446
CATTACGC | 0.219
TCGGCACA | -0.0165
AGTACGTA | 0.267
TAACCAGA | -0.0457
GTCTCTTA | -0.00905
AGTTCCCG | -0.205
AATTCAAA | 0.23
AGGGGGTA | -0.392
CTTGTTAC | 0.0412
CTACATCA | 0.302
GTCATTAA | 0.394
GACGTCGC | 0.236

Sequence | PBM E-score
ATTATATA | 0.239
GTGGTGAA | -0.0462
ATCAAAGG | -0.0902
ATACCCTG | -0.0744
TATGACAA | 0.25
ACGGCGAC | 0.217
ATCGTCGC | -0.0136
AGCGGCAC | 0.123
AATAATAC | 0.197
GAAGAACA | 0.131
CGCGTCAC | 0.418
CATGACGA | 0.438
ATGTGGGG | -0.237
GGACAAAA | 0.106
AAATGACC | 0.102
ATGACGCA | 0.485
GCAGCGCC | 0.0306
GAGTTTGC | -0.0936
CTTATTAA | 0.141
CGCGGCAC | 0.324
ACGGCAAG | 0.0822
CACGTCTG | 0.0582
GCCGTCAC | 0.334
